# Source: PubChem BioAssay (The Scripps Research Institute Molecular Screening Center)
# TTR transcr act: increases transthyretin transcription; SH-SY5Y TTR promoter Gaussia luciferase, luminescence; 100% = recombinant luciferase protein wells; activation, % at 16.7 µM; actives 1.3% (n = 92,000);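 active means activation above the mean of all tested compounds plus 3 SD, cut at about 9.5% in these data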;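 further: cells exposed to compounds for one day before reading; 0% = median of all test compound wells on the plate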
# TTR inh HuH7: decreases TTR transcription in HuH7 cells in activator counter-screen; shares compounds with TTR transcr act; HuH7 TTR promoter-Gaussia luciferase reporter, luminescence; inhibition, % at 16.7 µM; actives 4% (n = 1,100); AID 1117279;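 active means average inhibition above the solvent-only control wells' mean plus 3 SD, cut at about 15% in these data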;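 further: 0% = cells with DMSO only and 100% = cells with inhibitor control FD; inhibitors lower well luminescence so higher value means more inhibition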
# TTR act confirm: human TTR transcription activation, confirmation. SHSY5Y TTR promoter Gaussia luciferase, luminescence; 100% = purified Lucia enzyme wells, no cells. 1,100 tested, under 10 active. shares compounds with TTR transcr act. activation, % at 16.7 µM;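 active means mean activation above a set limit taken from the earlier primary screen, cut at about 11% in these data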;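 further: 0% = DMSO-treated cells and 100% = recombinant Lucia luciferase without cells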
# * hit, by the source's call. The entries come from a sample that favours hits as a whole.
SMILES,TTR transcr act,others
CCCCN1CCS(=O)(=O)N(Cc2cn(Cc3cccc(Cl)c3)nn2)C(C(=O)OC)C1 (stereo not drawn),0,
CC(=O)Nc1cccc(-c2ccnc3c2CC(C(=O)Nc2cccc(NS(C)(=O)=O)c2)O3)c1 (stereo not drawn),17*,TTR inh HuH7=-22;TTR act confirm=1
COC(=O)c1ccc(-c2nc(-c3cccs3)no2)cc1,13*,TTR inh HuH7=11;TTR act confirm=-1
COc1ccc(OC)c(NC(=O)C2CCC(CNc3c(N4CCC(C)CC4)c(=O)c3=O)CC2)c1 (stereo not drawn),15*,TTR inh HuH7=1;TTR act confirm=2
Cc1cc(C)cc(C(=O)NC(CC(N)=O)c2ccc(NCCN3CCCC3)c([N+](=O)[O-])c2)c1 (stereo not drawn),6,
CCOC(=O)NC(CC(=O)O)c1ccc(OCC)cc1 (stereo not drawn),2,
Cc1cc(C(=O)NNC(=S)NCC(C)C)no1,0,
N/C(=N\OC(=O)c1ccc(F)cc1)c1ccccc1,0,
Cc1cccc(/C(N)=N/OC(=O)Cc2cccc3ccccc23)c1,2,
Cn1cnnc1SCC(=O)Nc1ccc(Cl)cc1,13*,TTR inh HuH7=-11;TTR act confirm=0
Cn1cccc1/C=N/n1c(-c2ccc(Cl)cc2)n[nH]c1=S,-5,
Cc1ccc(SCc2cc(-c3ccc(Cl)cc3)on2)cc1,1,
COC(=O)[C@]12C[C@H](CC(=O)N3CCOCC3)C(=O)N(Cc3cccc4ccccc34)C1=C[C@H](COCc1ccccc1)O[C@@H]2C,1,
O=C(CNC(=O)c1[nH]cnc1C(=O)NC(c1ccccc1)c1ccccc1)OCc1ccccc1,11*,TTR inh HuH7=-23;TTR act confirm=-1
O=C(CS(=O)(=O)Cc1ccccc1)c1ccccc1,1,
O=C(NC12CC3CC(CC(C3)C1)C2)c1cc([N+](=O)[O-])ccc1N1CCOCC1,2,
CCN(CC)S(=O)(=O)c1ccc2c(c1)nc(SC(C)C(=O)NCC1CCCO1)n2CC (stereo not drawn),2,
COC(=O)CNC(=O)[C@H](Cc1ccccc1)NC1(C(=O)NCCc2c[nH]c3ccccc23)CCCCC1,-2,
CN(CC(=O)Nc1ccc(S(N)(=O)=O)cc1)C1CCCCC1,-1,
CCOC(=O)C(Cc1c[nH]c2ccccc12)NC(=O)c1ccccc1Br (stereo not drawn),-1,
CC(=O)c1ccc([C@H](O)[C@H](C)C(=O)N(C)c2ccccc2)cc1,2,
O=C(Nc1ccccc1)Nc1c(-c2ccc(F)cc2)nc2ncccn12,2,
O=C(CCCc1ccccc1)N1CCN(C2CCCCC2)CC1,1,
COc1ccc(S(=O)(=O)N2CCCOC2CNC(=O)C(=O)NCc2ccccn2)cc1 (stereo not drawn),24*,TTR inh HuH7=-10;TTR act confirm=-1
Cc1cccc(NC(=O)CCCCCN2C(=O)[C@@H]3Cc4ccccc4CN3C2=O)c1,14*,TTR inh HuH7=-14;TTR act confirm=0
SMILES,TTR transcr act,others
CC(Oc1ccccc1)C(=O)N1CCN=C1SCc1ccccc1 (stereo not drawn),12*,TTR inh HuH7=29*;TTR act confirm=-2
CCCCCCCCN1C(=O)[C@@H](CC(=O)NCCCN2CCCC2=O)C[C@@]2(C(=O)OC)C1=C[C@H](C(C)C)O[C@@H]2C1CC1,-1,
CC(C)(C)c1cnnn1-c1ccc(NC(=O)c2ccc3c(c2)OCO3)cc1,-1,
Cc1ccccc1CN1CCCCC(NC(=O)C2CCC2)C1=O (stereo not drawn),0,
COc1ccc(NC(=S)Nc2ccc(S(=O)(=O)N3CCCCC3)cc2)cc1,12*,TTR inh HuH7=12;TTR act confirm=0
CCc1ccccc1NCC(=O)Nc1ccc(Cl)c(C(F)(F)F)c1,1,
CC1=C(C)[N+](=O)C2CCCCC2N1[O-] (stereo not drawn),13*,TTR inh HuH7=-6;TTR act confirm=0
COC(=O)CCCc1nc2ccccc2s1,-4,
CCCCn1nc2cc(C(=O)NC3CCc4ccccc43)ccc2c1OCC (stereo not drawn),1,
Cn1ccc2c(-c3ccc(C(C)(C)C)cc3)cc3c(c21)C1CCC3C1 (stereo not drawn),-1,
O=C(CCCCCN1C(=O)[C@@H]2Cc3ccccc3CN2C1=O)Nc1cccc(F)c1,-3,
Cc1ccccc1Cn1cc(COC(=O)N2CCOCC2)nn1,0,
Cn1c(CNc2ccccc2F)nc2ccccc21,1,
C[C@H]1[C@@H](OC(=O)NCc2ccccc2)CC[C@@]23CCCN2C(=O)CCC[C@@H]13,-1,
N#Cc1ccc(-c2cccnc2)nc1SCC(N)=O,1,
Cc1sc2ncnc(Nc3ccc(N4CCOCC4)cc3)c2c1-c1ccccc1,-1,
COc1ccc(NC(=O)OCCN2CCCC23CCC(c2ccccc2)CC3)cc1 (stereo not drawn),-2,
Cc1ccc2c(c1)NC(c1cccs1)C1=C(CC(C)(C)CC1=O)N2 (stereo not drawn),-1,
CCC(CO)Oc1cc(NCc2ccc(F)cc2)c2ncn(C(C)C)c2c1 (stereo not drawn),-4,
Nc1ncnc(N2CCOCC2)c1N,0,
CC(=O)N(C)c1cccc([N+](=O)[O-])c1,0,
Cc1cccc2cc(C(c3nnnn3C(C)(C)C)N(Cc3ccco3)CC3CCCO3)c(=O)[nH]c12 (stereo not drawn),-2,
CCOC(=O)c1[nH]c2ccc(OC)cc2c1NC(=O)CCN1CCSCC1,6,
CCN1C(=O)c2cccc3c(S(=O)(=O)N4CCC(C)CC4)ccc1c23,0,
O=[N+]([O-])c1cccc(NC(=S)N2CCOCC2)c1,1,
SMILES,TTR transcr act,others
Fc1ccc(CNCc2ccc3c(c2)OCO3)cc1,-1,
O=C(NOC(=O)c1ccccc1Cl)c1cccs1,0,
COC(=O)CN(C#N)c1nc(N(C)C)nc(N(C)C)n1,13*,TTR inh HuH7=-8;TTR act confirm=3
CCOC(=O)c1ccc(NC(=O)Nc2ccc3c4c(cccc24)C(=O)N3CC)cc1,-2,
CCOc1ccccc1-c1nc(C(N)=O)c2[nH]c(=O)n(-c3ccc(F)cc3)c2n1,1,
Cc1sc2ncnc(NCC(c3ccco3)N(C)C)c2c1C (stereo not drawn),-1,
FC(F)(F)c1ccc(Cn2ccc3ccc(-c4ccc5ccn(Cc6ccc(C(F)(F)F)cc6)c5c4)cc32)cc1,0,
CCc1ccc(-c2cc3c(=O)n(CC(=O)NCCN4CCCCC4C)nc(C)n3n2)cc1 (stereo not drawn),5,
COc1ccc(Cl)cc1NC(=O)c1[nH]nc(OC)c1[N+](=O)[O-],-2,
Cc1ccc(F)cc1NC(=O)c1cccc2nccnc12,-2,
CCc1ccc2c(c1)NC(=O)C2(C)Cc1ccc(C(F)(F)F)nc1 (stereo not drawn),4,
O=C1c2ccccc2C(=O)N1Cc1cccnc1,-2,
Cc1cc(N2CCOCC2)nc2ccc(NC(=O)C3CCCCC3)cc12,0,
NC(=O)C1CCN(c2nc(-c3ccc(OCc4ccccc4)cc3)cs2)CC1,-2,
O=C(Nc1ccccc1N1CCN(C(=O)c2ccc(Cl)cc2)CC1)c1ccc2c(c1)OCO2,10*,
COCC(=O)Nc1cc(=O)n(C)c(=O)n1C,11*,TTR inh HuH7=-1;TTR act confirm=-1
